The panel holds about 79,000 compounds, 15% with a hit somewhere; the sample as a whole holds those more often. Unmarked numbers belong to inactive results. Active and inactive are the calls of the source. Cut-off read from the data, not from the text of the source: active = growth inhibition above about 70%; inactive = the rest.

The experiment in a line: NCI Yeast Anticancer Drug Screen. Data for the sgs1 mgt1 strain (AID 161).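 Note: 0% = growth of cultures given vehicle only.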 Particulars: S. cerevisiae sgs1 mgt1 strain, at 50.0 µM (retest, dose inferred, filed as 5.0), active compounds read high. The procedure, abridged: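 Genetically altered yeast, compound exposure, growth inhibition relative to vehicle.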
Turning to `CC1CCN(CCOC(=O)C(c2ccccc2)C2C=CCCC2)C1C` (configuration not stated), the growth inhibition was 80% (active).

On to `CC(CCCN(C)Cc1ccccc1)Nc1ccnc2cc(Cl)ccc12` (configuration not stated), for which the growth inhibition is 99% (active).

Consider `O=C(/C(Cl)=N/O)c1ccccc1`, for which the growth inhibition was 99% (active).

For `CN(C)C1C[C@@H](O[Si](C)(C)C(C)(C)C)C=C1S(=O)(=O)c1ccccc1` (some centres not stated), the growth inhibition is 100% (active).

As to `Nc1nnc(Cc2ccc(Br)cc2)o1`, the growth inhibition was 12%.

For the molecule `CSc1nc(C)cc(SCc2ccc(Cl)cc2Cl)n1`, the growth inhibition was 8%.

Take `CC[N](CC)[Ge]([CH2]C)[CH2]C.CC[N](CC)[Ge]([CH2]C)[CH2]C`: the growth inhibition was 99% (active).

Take `Cc1c(-c2ccccc2)ccnc1/C=N/NC(=S)Nc1ccc(N(C)C)cc1`: the growth inhibition is 93% (active).

Turning to `Cc1cc(C)nc(NS(=O)(=O)c2ccc(Nc3c4ccccc4nc4c(C(=O)NC(CO)(CO)CO)cccc34)cc2)n1`, the growth inhibition was -8%.

For `CCCC(CCC)NCCOC(=O)C(CC)c1ccccc1` (configuration not stated), the growth inhibition was 63%.

In the case of `OCCc1ccc(-n2cnc3c(Nc4ccc(Cl)cc4)ncnc32)cc1`, the growth inhibition was 91% (active).

As for `Cc1cccc(N2C(=O)c3ccccc3C2(c2ccccc2)N2CCCCC2)c1` (configuration not stated), the growth inhibition is 2%.

With `CCCCN(CCO)CCNc1ccc(C)c2sc3ccccc3c(=O)c12`, the growth inhibition was 100% (active).

Take `Cc1ccc(C)c(C(=O)CCN)c1`: the growth inhibition is -2%.

`O=C1C(C(O)(C(F)(F)Cl)C(F)(F)Cl)CCCC1C(O)(C(F)(F)Cl)C(F)(F)Cl` (configuration not stated): the growth inhibition was 99% (active).

`CC(C)c1cc2c(cc1O)C(O)C1(O)CCCC(C)(C)[C@H]1CC2` (some centres not stated): the growth inhibition is 99% (active).

Regarding `CN(C)[C@@H]1C(=O)C(C(=O)NCNc2nc3n[nH]nc3c(=O)[nH]2)=C(O)[C@@]2(O)C(=O)C3=C(O)c4c(O)cccc4[C@@](C)(O)[C@H]3C[C@@H]12`, the growth inhibition was 3%.

Values taken from PubChem BioAssay (NCI).
